According to the supplement of paper PMC8975748:
Where a name gives a salt, the structure may show the parent alone.

system: Saccharomyces cerevisiae BY4741 SeMeCo community; test: z-score of subpopulation abundance vs DMSO median, subpopulation auxotrophic for HLU; higher = larger share of this subpopulation than in DMSO controls; settings: 10 µM; 24 h; SM minimal medium; subpopulation (auxotrophy): HLU
Method in brief: (§1)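 Scoring was based on each subpopulation's abundance, expressed as a z-score against the vehicle-well median. A Saccharomyces cerevisiae BY4741 community with four plasmids, each restoring one auxotrophy and encoding a distinct fluorescent protein, was pre-grown overnight to OD600 1.0, diluted to 0.3, and added at 70 µl to 384-well plates acoustically predosed with library drugs (10 µM final). It then grew 24 h in minimal SM medium before paraformaldehyde fixation and automated confocal microscopy, with single-auxotroph fluorescent strains setting thresholds and autofluorescence correction.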

Which “z-score of subpopulation abundance” value does the source give for CN1C2CCCC1CC(NC(=O)c1nn(C)c3ccccc13)C2 (stereo not given) [Granisetron] here?
The value was -0.07.

How did the “z-score of subpopulation abundance” value turn out when CCC[C@@H]1C[C@@H](C(=O)N[C@@H]([C@H]2O[C@H](SC)[C@H](O)[C@@H](O)[C@H]2O)[C@@H](C)O)N(C)C1 [Lincomycin HCl] was run?
Its value is -0.34.

With CCc1c2c(nc3ccc(OC(=O)N4CCC(N5CCCCC5)CC4)cc13)-c1cc3c(c(=O)n1C2)COC(=O)[C@]3(O)CC [Irinotecan HCl Trihydrate] as the compound, how does the “z-score of subpopulation abundance” value read?
The value was -0.35.

For Cc1[nH]c(=O)c(C#N)cc1-c1ccncc1 [Milrinone], which “z-score of subpopulation abundance” value is on record?
Its value is -0.86.

C[C@@H](O)[C@H]1C(=O)N2C(C(=O)O)=C(S[C@@H]3CN[C@H](C(=O)Nc4cccc(C(=O)O)c4)C3)[C@H](C)[C@H]12 [Ertapenem sodium] was tested. Which “z-score of subpopulation abundance” value did it give?
The value was -1.03.

How did the “z-score of subpopulation abundance” value turn out when CN(C)CCc1c[nH]c2ccc(C[C@H]3COC(=O)N3)cc12 [Zolmitriptan] was run?
Its value is 0.09.

Which “z-score of subpopulation abundance” value does the source give for Clc1ccc(C(Cn2ccnc2)OCc2ccsc2Cl)c(Cl)c1 (stereo not given) [Tioconazole] here?
The value was 3.35.

Which “z-score of subpopulation abundance” value does the source give for CN1CCOC(c2ccccc2)c2ccccc2C1 (stereo not given) [Nefopam HCl] here?
Its value is -0.39.

Which “z-score of subpopulation abundance” value does the source give for C[C@]1(Cn2ccnn2)[C@H](C(=O)O)N2C(=O)C[C@H]2S1(=O)=O [Tazobactam] here?
Its value is 0.12.

system: Saccharomyces cerevisiae BY4741 SeMeCo community; test: z-score of subpopulation abundance vs DMSO median, subpopulation auxotrophic for HLM; higher = larger share of this subpopulation than in DMSO controls; settings: 10 µM; 24 h; SM minimal medium; subpopulation (auxotrophy): HLM
Method in brief: as §1

Which “z-score of subpopulation abundance” value does the source give for NC(=O)N1c2ccccc2CC(=O)c2ccccc21 [Oxcarbazepine] here?
The value was -1.13.

With CC(=O)OCC1=C(C(=O)O)N2C(=O)[C@@H](NC(=O)CSc3ccncc3)[C@H]2SC1 [Cephapirin Benzathine] as the compound, how does the “z-score of subpopulation abundance” value read?
The value was 0.47.

With COc1ccc(C[C@H](N)C(=O)N[C@H]2[C@@H](O)[C@H](n3cnc4c(N(C)C)ncnc43)O[C@@H]2CO)cc1 [Puromycin 2HCl] as the compound, how does the “z-score of subpopulation abundance” value read?
Its value is -0.12.

With OCc1ccccc1O[C@@H]1O[C@H](CO)[C@@H](O)[C@H](O)[C@H]1O [Salicin] as the compound, how does the “z-score of subpopulation abundance” value read?
The value was -0.5.

O=C(CCCN1CCC(O)(c2ccc(Cl)cc2)CC1)c1ccc(F)cc1 [Haloperidol] was tested. Which “z-score of subpopulation abundance” value did it give?
The value was -0.12.

COc1cc(O)c(C(=O)Nc2nc(C(=O)NCCN(C(C)C)C(C)C)cs2)cc1OC [Acotiamide] was tested. Which “z-score of subpopulation abundance” value did it give?
Its value is 0.73.

For CC(=O)OCC(CCn1cnc2cnc(N)nc21)COC(C)=O [Famciclovir], which “z-score of subpopulation abundance” value is on record?
The value was 1.57.

For O=C(c1ccccc1)c1ccc2n1CCC2C(=O)O (stereo not given) [Ketorolac], which “z-score of subpopulation abundance” value is on record?
The value was -0.11.

Which “z-score of subpopulation abundance” value does the source give for CC[C@H]1OC(=O)[C@H](C)[C@@H](O[C@H]2C[C@@](C)(OC)[C@@H](O)[C@H](C)O2)[C@H](C)[C@@H](O[C@@H]2O[C@H](C)C[C@H](N(C)C)[C@H]2O)[C@](C)(O)C[C@@H](C)[C@@H]2N[C@@H](COCCOC)O[C@H]([C@H]2C)[C@]1(C)O [Dirithromycin] here?
The value was -0.77.

For C#CCC(Cc1cnc2nc(N)nc(N)c2n1)c1ccc(C(=O)N[C@@H](CCC(=O)O)C(=O)O)cc1 (stereo not given in full) [Pralatrexate], which “z-score of subpopulation abundance” value is on record?
Its value is 4.47.

With NNc1nncc2ccccc12 [Hydralazine HCl] as the compound, how does the “z-score of subpopulation abundance” value read?
Its value is 0.17.

Which “z-score of subpopulation abundance” value does the source give for COc1cccc2c1C(=O)c1c(O)c3c(c(O)c1C2=O)CC(O)(C(=O)CO)CC3OC1CC(N)C(O)C(C)O1 (stereo not given) [Doxorubicin (Adriamycin) HCl] here?
Its value is 2.16.

Which “z-score of subpopulation abundance” value does the source give for CCN1CCCC1CNC(=O)c1cc(S(N)(=O)=O)ccc1OC (stereo not given) [Sulpiride] here?
The value was 0.14.

CCCCC(F)(F)[C@@]1(O)CC[C@H]2[C@@H](CC(=O)[C@@H]2CCCCCCC(=O)O)O1 [Lubiprostone] was tested. Which “z-score of subpopulation abundance” value did it give?
Its value is -1.01.

CCCN[C@H]1CCc2nc(N)sc2C1 [Pramipexole] was tested. Which “z-score of subpopulation abundance” value did it give?
The value was 0.06.

For Cc1c(Nc2ncccc2C(=O)O)cccc1C(F)(F)F [Flunixin Meglumin], which “z-score of subpopulation abundance” value is on record?
The value was -0.58.

With COc1ccc2[nH]c([S+]([O-])Cc3ncc(C)c(OC)c3C)nc2c1 (stereo not given) [Omeprazole Sodium] as the compound, how does the “z-score of subpopulation abundance” value read?
The value was -0.14.

Which “z-score of subpopulation abundance” value does the source give for CO[C@H]1C[C@@H]2CC[C@@H](C)[C@@](O)(O2)C(=O)C(=O)N2CCCC[C@H]2C(=O)O[C@H]([C@H](C)C[C@@H]2CC[C@@H](OP(C)(C)=O)[C@H](OC)C2)CC(=O)[C@H](C)/C=C(\C)[C@@H](O)[C@@H](OC)C(=O)[C@H](C)C[C@H](C)/C=C/C=C/C=C/1C [Ridaforolimus (Deforolimus, MK-8669)] here?
The value was 16.1.

For C#C[C@]1(OC(C)=O)CC[C@H]2[C@@H]3CCC4=C[C@@H](OC(C)=O)CC[C@@H]4[C@H]3CC[C@@]21C [Ethynodiol diacetate], which “z-score of subpopulation abundance” value is on record?
Its value is -0.54.

With Cc1ccccc1C(OCCN(C)C)c1ccccc1 (stereo not given) [Orphenadrine Citrate] as the compound, how does the “z-score of subpopulation abundance” value read?
The value was -0.97.

Which “z-score of subpopulation abundance” value does the source give for CCOc1cc(N)c([N+](=O)[O-])cc1C(=O)NC1CCN(CC2CC=CCC2)CC1 (stereo not given) [Cinitapride Hydrogen Tartrate] here?
The value was -0.29.
